Laboratory results from ChEMBL document CHEMBL3988442, “University of Dundee, Small-Polar-MMV Screening Library” (2021).
Hit rate of the full screen: of about 48,000 compounds, about 13,000 (27%) showed an effect of 50% or more. This is one part of the list.

test system: Wolbachia pipientis; experiment: Anti-Wolbachia Cell-Based Screen; format: functional; set-up: scale not given: in the data most compounds retested in dose-response had high values; conditions: 5 µM

SMILES | Percent Effect
Cc1nccn1C1CCCN(C(=O)c2ccc(-n3cccn3)nc2)C1 (stereo unspecified) | 122%
CCOC(=O)C1CCN(C(=O)Cc2c(C)nc(C)[nH]c2=O)CC1 | 4.435%
Cc1c(Cl)cccc1S(=O)(=O)NCc1cnc(N(C)C)n1C | -2.35%
CC(C)(C)OC(=O)NCC1CCN(C(=O)c2cc(Cl)c[nH]2)CC1 | 10.1%
OCCC1CN(c2ncnc3[nH]cnc23)CCN1Cc1ccccc1F (stereo unspecified) | -3.014%
CC(C)CCC(=O)Nc1ncn(CC(=O)N2CCCCCC2)n1 | -19.43%
Cn1c(=O)c2cc(C(=O)NCc3ccncc3)ccc2n(C)c1=O | 119.1%
CCc1ocnc1C(=O)N1CCOC(c2nc(C(C)C)n[nH]2)C1 (stereo unspecified) | 114.1%
Cc1c(C2N3C[C@]4(C(C)C)CN2C[C@](C(C)C)(C3)C4=O)[nH]c(=O)[nH]c1=O (stereo partly specified) | 123.1%
O=C(CCn1cncn1)NCC1CCCC1 | 2.005%
Cc1cn(CC(=O)NC2CCN(CC3CC3)CC2)c2ccccc12 | -11.31%
CN(Cc1nc2c(cnn2C)c(=O)[nH]1)Cc1ccc(F)cc1F | -0.6664%
CCC[C@@H]1CN(C(=O)c2ccccc2C(C)=O)C[C@H]1N(C)C | 5.199%
CN1CCCN(Cc2nc(Cc3ccccc3)n[nH]2)CC1 | 19.97%
CC(C)c1noc(CS(=O)(=O)CC(=O)NCCOc2ccccc2)n1 | 13.06%
CSCc1nc(C(C)(C)NC(=O)OC(C)(C)C)no1 | 6.132%
CC(=O)N1CCN(CC(=O)NCCCN(C)c2ccccc2)CC1 | -6.128%
CCc1oc(C(=O)NCCSc2ncn[nH]2)cc1CN1CCCC1 | 77%
CC(C)N1CCC(CNC(=O)COc2ccc(F)cc2F)C1 (stereo unspecified) | 8.17%
COCCN1CC(c2nc(CC3CCN(C)CC3)no2)CCC1=O (stereo unspecified) | -7.698%
O=C1NCCO[C@H]2CN(C(=O)CC3Cc4ccccc4C3)CC[C@@H]12 | -17.08%
CN(Cc1cnn(C)c1)C(=O)NC1CCN(c2ncccn2)CC1 | -3.223%
Cc1noc2ncc(C(=O)N3CCCC3c3ccncc3)cc12 (stereo unspecified) | 1.131%
Clc1cc(NCc2nccs2)nc2[nH]ccc12 | 109.6%
Cc1ccccc1CN1CCC[C@H]1c1nc(-c2cncnc2N)no1 | -17.12%
CC(C)(C)c1cnc(CN2CCCS(=O)(=O)CC2)o1 | -0.7322%

SMILES | Percent Effect
CN(C)c1ccc(C(=O)N2CCCC2c2ccc(Cl)cc2)nn1 (stereo unspecified) | -0.3166%
CC(NC(=O)c1sccc1C1CC1)c1ccc2c(c1)CC(=O)N2 (stereo unspecified) | -4.532%
CNc1cccc(C2CCN(C(C)=O)CC2)n1 | 105.5%
Cc1ccc(NC2(C(=O)NC(C)c3ncn[nH]3)CCCC2)cc1 (stereo unspecified) | 4.641%
COc1cccc(S(=O)(=O)CCNCCn2cccn2)c1 | 2.314%
Cc1ccc(CN2CCCC(c3nn(C)c4nccnc34)C2)s1 (stereo unspecified) | 125.3%
CN1CCO[C@@H]2CN(S(=O)(=O)c3ccccc3)C[C@@H]2C1.O=C(O)C(F)(F)F | 98.27%
c1cnc(NCC2Cn3nnc(-c4ccsc4)c3CO2)nc1 (stereo unspecified) | -8.794%
Cc1cc(CN2CCN(C(=O)NCc3ccc(C)s3)CC2)no1 | 0.1424%
Cc1csc(CNc2cnn(CC(C)C)c2)n1 | -6.579%
CC(C)NC(=O)NCCn1cnc(C2CCCC2)cc1=O | -0.7993%
CN(C)CCN1C(=O)CCCC12CCCN(C(=O)c1ccncc1)C2.O=C(O)C(F)(F)F.O=C(O)C(F)(F)F (stereo unspecified) | 106.1%
Cc1sc(NC(=O)CN(C)S(C)(=O)=O)c(C#N)c1C | 5.3%
CC(C)C(=O)N1CCC(Cc2nccnc2Nc2ccccn2)CC1 | 100.8%
O=C(Cc1cccc(F)c1)NCCNCc1cccc(O)c1 | -5.303%
CS(=O)(=O)N1CCOCC12CCN(Cc1ccoc1)CC2 | 122%
CC(C)CS(=O)(=O)CC(=O)N1CCCC1c1noc(C2CC2)n1 (stereo unspecified) | -6.47%
CC(C)Nc1ccc2c(c1)C1(CCOCC1)C(=O)N2c1ccsc1 | -5.936%
Cc1nc(N2CCC(C(O)c3nccn3C)CC2)c2c(C)noc2n1 (stereo unspecified) | 0.7849%
CNC(=O)CN(C)C(=O)Cc1csc(C(C)C)n1 | -0.57%
CC(NC(=O)c1cccs1)C(=O)NS(=O)(=O)c1ccc(C#N)cc1 (stereo unspecified) | 8.47%
COc1ccc(F)c(CN2CCCC3(CCN(C4CCOCC4)C3)C2)c1 (stereo unspecified) | -3.304%
O=C1CCC2(CCCN(C(=O)c3ncc[nH]3)C2)CN1CCc1c[nH]cn1 (stereo unspecified) | 2.094%
CCn1cc(NC(=O)C2CCN(Cc3nc(C(C)C)no3)CC2)cn1 | 89.67%
CCNC(=O)CN1CCOC(c2ccccc2C(F)(F)F)C1 (stereo unspecified) | -9.523%
